We go through 48 compounds from publication PMC4336329 (PLoS ONE, 2015).

The campaign covered roughly 310,000 compounds. About 14,000 (4.5%) showed an effect of 50% or more. The effect is printed as a negative number. This is one part of a sample in which strong results are shown more often than they occur.
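Further: peak tail current of the secondary pulse compared with the same well before compound.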

Sequence of human ether-à-go-go-related gene (hERG) potassium channel (Q12809 whole entry, looked up): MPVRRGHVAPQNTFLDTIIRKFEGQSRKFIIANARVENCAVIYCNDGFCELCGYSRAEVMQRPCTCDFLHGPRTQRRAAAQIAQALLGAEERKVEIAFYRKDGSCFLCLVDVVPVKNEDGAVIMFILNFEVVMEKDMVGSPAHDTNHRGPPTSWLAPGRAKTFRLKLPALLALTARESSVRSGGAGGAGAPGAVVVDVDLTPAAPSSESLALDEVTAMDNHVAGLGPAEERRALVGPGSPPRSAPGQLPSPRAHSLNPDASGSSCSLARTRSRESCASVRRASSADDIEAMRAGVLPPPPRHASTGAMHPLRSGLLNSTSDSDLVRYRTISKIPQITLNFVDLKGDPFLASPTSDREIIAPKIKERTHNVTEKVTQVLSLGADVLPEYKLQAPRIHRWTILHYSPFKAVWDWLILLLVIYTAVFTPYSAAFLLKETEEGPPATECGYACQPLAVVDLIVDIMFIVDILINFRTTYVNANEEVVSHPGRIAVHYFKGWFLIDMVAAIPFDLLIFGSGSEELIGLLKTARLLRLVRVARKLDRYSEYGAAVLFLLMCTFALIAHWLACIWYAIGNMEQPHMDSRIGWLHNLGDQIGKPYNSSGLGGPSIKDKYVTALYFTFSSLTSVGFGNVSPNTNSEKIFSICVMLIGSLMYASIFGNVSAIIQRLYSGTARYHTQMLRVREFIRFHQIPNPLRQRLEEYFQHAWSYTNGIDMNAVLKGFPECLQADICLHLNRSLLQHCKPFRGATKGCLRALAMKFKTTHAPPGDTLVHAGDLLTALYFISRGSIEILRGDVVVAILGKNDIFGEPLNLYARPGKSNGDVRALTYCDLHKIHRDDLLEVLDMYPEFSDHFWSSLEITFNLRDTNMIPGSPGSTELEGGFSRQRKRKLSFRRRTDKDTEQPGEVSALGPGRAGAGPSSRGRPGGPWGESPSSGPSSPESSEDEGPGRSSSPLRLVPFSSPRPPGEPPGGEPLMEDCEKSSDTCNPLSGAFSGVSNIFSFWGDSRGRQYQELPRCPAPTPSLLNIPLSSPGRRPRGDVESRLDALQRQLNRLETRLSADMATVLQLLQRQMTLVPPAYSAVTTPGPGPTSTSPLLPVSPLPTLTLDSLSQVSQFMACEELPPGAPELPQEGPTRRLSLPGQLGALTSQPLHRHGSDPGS

The test addresses human ether-à-go-go-related gene (hERG) potassium channel (human, UniProt Q12809). Description: primary screen, population patch clamp on CHO cells stably expressing hERG; higher = less effect of the substance.
In the case of `COCCN=c1scc(-c2cccs2)n1/N=C(\C)c1ccco1`, the “hERG current change (%, negative = inhibition) at 10uM” value was determined as -2.51%.

As to `CCn1c2c(c3cc(OCC(C)C)ccc31)CCCC2=O`, the “hERG current change (%, negative = inhibition) at 10uM” value was 6.13%.

With `COc1ccccc1-n1nnnc1SCC(=O)NCC1(N2CCOCC2)CCCCC1`, the “hERG current change (%, negative = inhibition) at 10uM” value is recorded as -39.8%.

With `CCCC(=O)Nc1ccccc1N1CCN(C(=O)C(C)C)CC1`, the “hERG current change (%, negative = inhibition) at 10uM” value is given as 11.4%.

Take `O=C(CSc1ccccc1Cl)NC1CCCc2ccccc21` (stereo not drawn): the “hERG current change (%, negative = inhibition) at 10uM” value is -1.17%.

Consider `COc1cc2cc(C)nc(Cc3cccc4ccccc34)c2cc1OC`, for which the “hERG current change (%, negative = inhibition) at 10uM” value was 8.53%.

With `CCn1c(COc2ccc(=O)n(-c3ccccc3)n2)nnc1SCc1ccc(C)cc1`, the “hERG current change (%, negative = inhibition) at 10uM” value is -59.9%.

Take `CCCCCN(C(=O)CCC(=O)OCC(=O)NCc1cccc(OC)c1)c1c(N)n(CCCC)c(=O)[nH]c1=O`: the “hERG current change (%, negative = inhibition) at 10uM” value is given as -0.375%.

Take `COc1cccc(N2CCN(CC(=O)Nc3ccc(S(=O)(=O)N4CCCCCC4)cc3)CC2)c1`: the “hERG current change (%, negative = inhibition) at 10uM” value turned out to be -21.9%.

In the case of `COc1ccc(C(=O)NCc2nnc(SCC(=O)Nc3cccc(F)c3)o2)cc1`, the “hERG current change (%, negative = inhibition) at 10uM” value came to -1.96%.

For the compound `CCN(CC)CCNCc1cc(Br)ccc1OCC(=O)NCc1ccccc1.Cl`, the “hERG current change (%, negative = inhibition) at 10uM” value is -83.2%.

As for `Cc1noc(C)c1S(=O)(=O)N1CCC(C(=O)O)CC1`, the “hERG current change (%, negative = inhibition) at 10uM” value was -3.88%.

Turning to `CCC(=O)c1ccc(OCC(O)CN2CCCCC2)cc1.Cl` (stereo not drawn), the “hERG current change (%, negative = inhibition) at 10uM” value is -21.8%.

For `Cc1ccc(OCCn2c(=O)sc3ccccc32)cc1`, the “hERG current change (%, negative = inhibition) at 10uM” value is recorded as 4.98%.

As for `Cc1ccc(Sc2ccc(CN3CCCC3)cc2[N+](=O)[O-])cc1`, the “hERG current change (%, negative = inhibition) at 10uM” value is -83%.

In the case of `CCc1cc(=O)oc2c(C)c(OCC(=O)N3CC[C@@]4(O)CCCC[C@H]4C3)ccc12`, the “hERG current change (%, negative = inhibition) at 10uM” value is -14.6%.

Take `Cc1ccc(SC[C@H](Cc2ccccc2)N2CC[C@@H](C)CCC2=O)cc1`: the “hERG current change (%, negative = inhibition) at 10uM” value is reported as -28.7%.

As for `Cc1c(CN(C)C(=O)c2ccc(Br)o2)cnn1C`, the “hERG current change (%, negative = inhibition) at 10uM” value is -7.89%.

In the case of `Clc1ccc2nc(-c3ccc(Br)s3)cn2c1`, the “hERG current change (%, negative = inhibition) at 10uM” value was 8.14%.

As for `Cc1nc2ccccc2c(N)c1C(=O)/C=C/c1ccccc1`, the “hERG current change (%, negative = inhibition) at 10uM” value is given as -79.7%.

For `COc1ccc(-n2ncc3c2CC(C)(C)CC3NC(=O)CCc2c(C)noc2C)cc1` (stereo not drawn), the “hERG current change (%, negative = inhibition) at 10uM” value worked out at -21.7%.

Regarding `CCC(=O)Nc1ccc(C(=O)CSc2nnc(-c3ccc(NS(=O)(=O)CC)cc3)o2)cc1OC`, the “hERG current change (%, negative = inhibition) at 10uM” value was 5.26%.

`CC(=O)c1ccc(NCC(=O)N2CCN(S(=O)(=O)c3ccccc3)CC2)cc1`: the “hERG current change (%, negative = inhibition) at 10uM” value was -5.61%.

As for `CCN(CC)CCn1c2c(c(SCC(=O)Nc3cccc4ccccc34)nc1=O)CCCC2`, the “hERG current change (%, negative = inhibition) at 10uM” value was -63.8%.

As to `c1ccc(-c2ccccc2OCCN2CCCC2)cc1`, the “hERG current change (%, negative = inhibition) at 10uM” value was -26.6%.

Turning to `COc1ccc(C(=O)NC2CC3CCCC(C2)N3CC(C)C)cc1` (stereo not drawn), the “hERG current change (%, negative = inhibition) at 10uM” value is -34.7%.

Consider `CC(=NCCCn1ccnc1)c1c(O)n(C)c(=O)n(C)c1=O`, for which the “hERG current change (%, negative = inhibition) at 10uM” value is -9.42%.

`O=C(CCC1CCN(Cc2ccccc2Cl)CC1)NC1CC1`: the “hERG current change (%, negative = inhibition) at 10uM” value is -23.2%.

For the compound `COc1ccccc1NC(=O)c1ccc(NC(=O)CN2CCCC2)cc1`, the “hERG current change (%, negative = inhibition) at 10uM” value is -34.2%.

Regarding `Br.CCOC(=O)c1c(CSC(=N)N)n(C)c2cc(Br)c(OC(C)=O)cc12`, the “hERG current change (%, negative = inhibition) at 10uM” value was -68.7%.

Turning to `C(=N\N=C\c1cccs1)/c1cccs1`, the “hERG current change (%, negative = inhibition) at 10uM” value was -2.57%.

As for `Cc1ccc(N2C(=O)c3cccc4c(C(=O)O)ccc(c34)C2=O)cc1`, the “hERG current change (%, negative = inhibition) at 10uM” value is on record as 8.57%.

Regarding `C=CCCc1ccc(C#N)c(SCc2c(C(=O)OCC)c3cc(OC(C)=O)c(Br)cc3n2C)n1`, the “hERG current change (%, negative = inhibition) at 10uM” value was -1.18%.

Turning to `O=C(CCC1CCCN(Cc2ccc3c(c2)CCO3)C1)NCc1ccc(F)c(F)c1` (stereo not drawn), the “hERG current change (%, negative = inhibition) at 10uM” value is reported as -63.7%.

On to `ClCc1csc(N/N=C/c2cccs2)n1`, for which the “hERG current change (%, negative = inhibition) at 10uM” value is 11.8%.

As to `O=C(NCC1CCCN1S(=O)(=O)c1cccs1)c1ccc([N+](=O)[O-])cc1` (stereo not drawn), the “hERG current change (%, negative = inhibition) at 10uM” value was -55.2%.

With `Cc1c(CC(=O)NCCCC(=O)O)c(=O)oc2cc3c(cc12)CCC(C)(C)O3`, the “hERG current change (%, negative = inhibition) at 10uM” value is reported as -64.5%.

In the case of `Br.CCCCCCCCn1c2c(c(=N)c3c1CCC3)CCCC2`, the “hERG current change (%, negative = inhibition) at 10uM” value is -76.1%.

With `CC(=O)Nc1c2c(nn1-c1cccc(Cl)c1)CS(=O)C2` (stereo not drawn), the “hERG current change (%, negative = inhibition) at 10uM” value was determined as -1.6%.

Consider `CN(C)CCOC(=O)c1cn(Cc2ccccc2)c2ccccc12.Cl`, for which the “hERG current change (%, negative = inhibition) at 10uM” value is -59.1%.

As to `Cc1cc(C)n(-c2nc3ccccc3n3c(C)nnc23)n1`, the “hERG current change (%, negative = inhibition) at 10uM” value is 6.03%.

Regarding `CCS(=O)(=O)N1CCC(C(=O)NCc2cccnc2)CC1`, the “hERG current change (%, negative = inhibition) at 10uM” value was -11.7%.

In the case of `Cc1nc(NC(=O)CSc2nnc(Cn3nnc4ccccc43)n2C)sc1C`, the “hERG current change (%, negative = inhibition) at 10uM” value is on record as 0.783%.

For `O=C(Nc1ccc(F)cc1F)C1CCCN1S(=O)(=O)c1ccc(-c2ccc(=O)[nH]n2)s1` (stereo not drawn), the “hERG current change (%, negative = inhibition) at 10uM” value is -33.5%.

For the compound `OCC1(CC2CCCCO2)CCN(C/C=C/c2ccccc2)CC1` (stereo not drawn), the “hERG current change (%, negative = inhibition) at 10uM” value is -46%.

On to `COC(=O)CCN1CCC(c2cc(-c3cccc(C(F)(F)F)c3)n[nH]2)CC1`, for which the “hERG current change (%, negative = inhibition) at 10uM” value is -72.2%.

Consider `COc1ccc(-c2nnn(Cc3nc(N)nc(N4CCCCC4)n3)n2)cc1`, for which the “hERG current change (%, negative = inhibition) at 10uM” value is given as -9.06%.

Take `CS(=O)(=O)c1ccc(C(=O)NCCN2C(=O)S/C(=C\c3cccnc3)C2=O)cc1[N+](=O)[O-]`: the “hERG current change (%, negative = inhibition) at 10uM” value is recorded as 1.32%.
